The record followed here is PubChem BioAssay (NCI).

About 83,000 compounds went through this panel and 20% of them were active in at least one assay; those are over-represented in the sample as a whole.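 Single-concentration screen, 48 h exposure, 96-well plates. Endpoint: percent growth. Below 10 = active.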 Calls of active or inactive are those of the source.

Test in all cases: NCI-60 one-dose screen, 48 h (100 = growth as untreated, 0 = no growth, -100 = all killed)
For one experiment, the system named is RPMI-8226 leukemia. The settings on record: 10 µM unless noted.
The subject of the next experiment is OVCAR-8 ovarian. The following applies: 10 µM unless noted.
For the next experiment, the system named is OVCAR-5 ovarian. The settings on record: 10 µM unless noted.
Another experiment concerns OVCAR-4 ovarian. The following applies: 10 µM unless noted.
The subject of the next experiment is IGROV1 ovarian. The settings on record: 10 µM unless noted.
For another experiment, the system named is OVCAR-3 ovarian. The settings on record: 10 µM unless noted.
A further experiment has as its system HS 578T breast. The following applies: 10 µM unless noted.
The test system of a further experiment is NCI/ADR-RES ovarian. The following applies: 10 µM unless noted.
For a further experiment, the system named is T-47D breast. The settings on record: 10 µM unless noted.
The subject of a further experiment is BT-549 breast. The settings on record: 10 µM unless noted.
The next experiment concerns MDA-MB-435 melanoma. The following applies: 10 µM unless noted.
For another experiment, the system named is SW-620 colon. The settings on record: 10 µM unless noted.
The test system of another experiment is MCF7 breast. The following applies: 10 µM.
The test system of a further experiment is HCT-116 colon. The settings on record: 10 µM unless noted.
Another experiment concerns HCC-2998 colon. The settings on record: 10 µM unless noted.
The next experiment has as its system KM12 colon. The settings on record: 10 µM unless noted.

On to `Nc1nonc1-n1nncc1-c1cccnc1`, for which the growth with RPMI-8226 leukemia was 105% (inactive); in the experiment on OVCAR-8 ovarian, 111% (inactive); in the experiment with OVCAR-5 ovarian it was 110% (inactive); in the experiment on OVCAR-4 ovarian it was 98.8% (inactive); with IGROV1 ovarian, 103% (inactive); in the experiment on OVCAR-3 ovarian it was 116% (inactive). Moreover, the growth with HS 578T breast was 101% (inactive); in the experiment with NCI/ADR-RES ovarian it was 105% (inactive); in the experiment on T-47D breast, 93.9% (inactive); with BT-549 breast it was 105% (inactive); in the experiment with MDA-MB-435 melanoma it was 102% (inactive); with SW-620 colon, 111% (inactive). Besides, the growth is 93.4% (inactive) in the experiment on MCF7 breast, 106% (inactive) in the experiment on HCT-116 colon, 112% (inactive) in the experiment with HCC-2998 colon and 105% (inactive) with KM12 colon.

Regarding `O=c1oc2ccc(Br)cc2c(=O)n1-c1ccc(I)cc1F`, the growth was -28.3% (active) with RPMI-8226 leukemia; 10.4% (inactive) in the experiment on OVCAR-8 ovarian; 22% (inactive) in the experiment on OVCAR-5 ovarian; 15.2% (inactive) in the experiment with OVCAR-4 ovarian; 15.8% (inactive) in the experiment with IGROV1 ovarian; 5.31% (active) in the experiment with OVCAR-3 ovarian. Further, the growth in the experiment with HS 578T breast was 0.536% (active); with NCI/ADR-RES ovarian it was 9.96% (active); in the experiment on T-47D breast, -1.18% (active); in the experiment on MDA-MB-435 melanoma, -1.76% (active); in the experiment on SW-620 colon, 10% (inactive); with MCF7 breast it was 1.41% (active). The growth with HCT-116 colon was 0.0693% (active); in the experiment with KM12 colon, -18% (active).

On to `Cc1ccc2c(n1)C(=O)C(Oc1ccc(Br)cc1)=CC2=O`, for which the growth in the experiment with RPMI-8226 leukemia is 78.7% (inactive); in the experiment on OVCAR-8 ovarian, 92.3% (inactive); with OVCAR-5 ovarian, 114% (inactive); with OVCAR-4 ovarian, 94.5% (inactive); in the experiment on IGROV1 ovarian, 104% (inactive); with OVCAR-3 ovarian, 84.2% (inactive). The growth in the experiment on HS 578T breast is 100% (inactive); in the experiment with NCI/ADR-RES ovarian, 95.8% (inactive); in the experiment on T-47D breast, 59.2% (inactive); in the experiment on MDA-MB-435 melanoma, 101% (inactive); in the experiment with SW-620 colon, 94% (inactive); in the experiment with MCF7 breast, 85.6% (inactive). Besides, the growth is 87.3% (inactive) in the experiment on HCT-116 colon and 102% (inactive) with KM12 colon.

Regarding `Nc1cccc(Nc2cc(S(=O)(=O)O)c(N)c3c2C(=O)c2ccccc2C3=O)c1`, the growth in the experiment on RPMI-8226 leukemia was 110% (inactive); in the experiment with OVCAR-8 ovarian, 104% (inactive); with OVCAR-5 ovarian it was 111% (inactive); in the experiment on OVCAR-4 ovarian, 107% (inactive); with IGROV1 ovarian, 106% (inactive); in the experiment with OVCAR-3 ovarian, 103% (inactive). In addition, the growth is 107% (inactive) with HS 578T breast; 106% (inactive) in the experiment with NCI/ADR-RES ovarian; 93.1% (inactive) with T-47D breast; 109% (inactive) with MDA-MB-435 melanoma; 104% (inactive) in the experiment on SW-620 colon; 108% (inactive) in the experiment on HCT-116 colon. Besides, the growth in the experiment with HCC-2998 colon is 120% (inactive); in the experiment on KM12 colon, 105% (inactive).

`O=c1oc2ccc(Br)cc2c(=O)n1-c1ccc(Br)cc1F`: the growth in the experiment on RPMI-8226 leukemia is -13.8% (active); in the experiment with OVCAR-8 ovarian, 12.3% (inactive); with OVCAR-5 ovarian it was 18.8% (inactive); with OVCAR-4 ovarian it was 10.4% (inactive); in the experiment on IGROV1 ovarian, 9.59% (active); in the experiment with OVCAR-3 ovarian, 8.18% (active). The growth was -5.29% (active) in the experiment with HS 578T breast; 2.87% (active) with NCI/ADR-RES ovarian; -1.51% (active) with T-47D breast; -8.23% (active) in the experiment on MDA-MB-435 melanoma; 5.96% (active) in the experiment on SW-620 colon; 0.224% (active) in the experiment on MCF7 breast. Besides, the growth was -40.2% (active) in the experiment on HCT-116 colon, 1.75% (active) with HCC-2998 colon and -20% (active) in the experiment on KM12 colon.

For the compound `CN(CCc1ccccc1)C(=S)N(C(=O)c1ccc([N+](=O)[O-])cc1)c1ccc(Cl)cc1`, the growth in the experiment with RPMI-8226 leukemia was -15.8% (active); in the experiment on OVCAR-8 ovarian, 99.3% (inactive); with OVCAR-5 ovarian, 100% (inactive); in the experiment with OVCAR-4 ovarian, 86.3% (inactive); in the experiment with IGROV1 ovarian, 105% (inactive); with OVCAR-3 ovarian, 83.5% (inactive). Further, the growth with HS 578T breast was 95.2% (inactive); in the experiment with NCI/ADR-RES ovarian, 98.4% (inactive); in the experiment with T-47D breast, 68% (inactive); in the experiment with MDA-MB-435 melanoma, 85.9% (inactive); in the experiment on SW-620 colon, 75.3% (inactive); with MCF7 breast it was 33% (inactive). The results for the growth with HCT-116 colon and in the experiment on KM12 colon were 67.3% (inactive) and 49.6% (inactive), respectively.

Consider `O=C(Nc1ccc(Br)cc1F)c1cc(Cl)ccc1O`, for which the growth is -24.5% (active) in the experiment with RPMI-8226 leukemia; 9.87% (active) with OVCAR-8 ovarian; -9.6% (active) in the experiment on OVCAR-5 ovarian; 10.2% (inactive) with OVCAR-4 ovarian; 14.1% (inactive) in the experiment on IGROV1 ovarian; 2.24% (active) with OVCAR-3 ovarian. In addition, the growth in the experiment with HS 578T breast is 7.7% (active); in the experiment on NCI/ADR-RES ovarian, 5.2% (active); in the experiment on T-47D breast it was -12.9% (active); in the experiment on MDA-MB-435 melanoma, -13.9% (active); in the experiment with SW-620 colon, 11.7% (inactive); in the experiment with MCF7 breast, 0.423% (active). For the same compound, the values for the growth in the experiment with HCT-116 colon, with HCC-2998 colon and in the experiment on KM12 colon were -30.5% (active), 9.31% (active) and -30.9% (active), respectively.

In the case of `COc1cc2nc(NC3CCCC3)nc(NC3CCN(C(C)C)CC3)c2cc1OC`, the growth in the experiment on RPMI-8226 leukemia is -10.7% (active); in the experiment on OVCAR-8 ovarian it was 89.7% (inactive); in the experiment on OVCAR-5 ovarian, 107% (inactive); in the experiment with OVCAR-4 ovarian, 69% (inactive); in the experiment on IGROV1 ovarian it was 82% (inactive); in the experiment on OVCAR-3 ovarian, 89.4% (inactive). For the same compound, the growth in the experiment with HS 578T breast was 79.6% (inactive); with NCI/ADR-RES ovarian it was 101% (inactive); with T-47D breast, 17.4% (inactive); with BT-549 breast, 76.7% (inactive); in the experiment on MDA-MB-435 melanoma it was -34.3% (active); in the experiment on SW-620 colon, 59.2% (inactive). In addition, the growth with MCF7 breast is 39.8% (inactive); with HCT-116 colon, 66.5% (inactive); with KM12 colon it was 79.2% (inactive).

Turning to `CNCCNc1nc2ccccc2c2c(=O)c3cccc(OC)c3sc12`, the growth was -31.4% (active) with RPMI-8226 leukemia; 23.7% (inactive) in the experiment with OVCAR-8 ovarian; 47.3% (inactive) with OVCAR-5 ovarian; 22.8% (inactive) in the experiment on OVCAR-4 ovarian; 29.7% (inactive) in the experiment on IGROV1 ovarian; 29.4% (inactive) in the experiment on OVCAR-3 ovarian. Also, the growth with HS 578T breast was 40.8% (inactive); with NCI/ADR-RES ovarian, 37.5% (inactive); in the experiment with T-47D breast it was 54.4% (inactive); with BT-549 breast, 73.1% (inactive); in the experiment with MDA-MB-435 melanoma, -72.7% (active); with SW-620 colon it was -80.1% (active). Moreover, the growth in the experiment on MCF7 breast was -67.5% (active); with HCT-116 colon, -68.2% (active); in the experiment with HCC-2998 colon, -52.3% (active); in the experiment with KM12 colon, -47.9% (active).
